Experimental data taken from PubChem BioAssay (NCI).
The panel holds about 79,000 compounds, 15% with a hit somewhere; the sample as a whole holds those more often. Unmarked numbers belong to inactive results. The source made the active and inactive calls. No stated cut-off is given here; in the data, active means growth inhibition above about 70%; inactive means the rest.

Assays:
[1] = NCI Yeast Anticancer Drug Screen. Data for the rad50 strain (AID 155);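 further: 0% = growth of vehicle-only cultures of the same strain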; settings: S. cerevisiae rad50 strain growth inhibition, active compounds read high
Outline: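 A DNA repair-deficient yeast mutant serves as the test organism; compound-induced growth inhibition is calculated against vehicle-treated cells.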

[2] = NCI Yeast Anticancer Drug Screen. Data for the mec2-1 strain (AID 157); settings: S. cerevisiae mec2-1 strain, active compounds read high
Outline: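 Readout is yeast growth inhibition, normalised to vehicle-treated controls, in the mec2-1 strain exposed to compound.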

[3] = NCI Yeast Anticancer Drug Screen. Data for the sgs1 mgt1 strain (AID 161);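 further: 0% = growth of cultures given vehicle only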; settings: S. cerevisiae sgs1 mgt1 strain, active compounds read high
Outline: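 Yeast cells carrying a defined DNA-repair defect were exposed to test compounds. Growth inhibition was measured relative to vehicle-treated controls.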

[4] = NCI Yeast Anticancer Drug Screen. Data for the cln2 rad14 strain (AID 165);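 further: 0% = growth equal to vehicle treated cultures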; settings: S. cerevisiae cln2 rad14 strain, active compounds read high
Outline: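 Relative to vehicle controls, growth inhibition of compound-treated cln2 rad14 yeast was recorded.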

[5] = NCI Yeast Anticancer Drug Screen. Data for the bub3 strain (AID 167); settings: S. cerevisiae bub3 mutant strain, active compounds read high
Outline: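 Inhibition values come from growth of compound-treated mutant yeast normalised to vehicle-treated controls.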

[6] = NCI Yeast Anticancer Drug Screen. Data for the mlh1 rad18 strain (AID 175); settings: S. cerevisiae mlh1 rad18 strain growth inhibition, active compounds read high
Outline: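 Test agents were incubated with a yeast strain of defined genotype (DNA damage repair defect). Inhibition of growth was derived by comparison with vehicle-exposed cultures.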

[7] = at 5.0 µM (retest, dose inferred, filed as 0.5)
[8] = at 50.0 µM (retest, dose inferred, filed as 5.0)

SMILES | growth inhibition [1, 7] [%] | growth inhibition [1, 8] | growth inhibition ([1]; at 50.0 µM) | growth inhibition [2, 7] [%] | growth inhibition [2, 8] | growth inhibition ([2]; at 50.0 µM) | growth inhibition [3, 7] [%] | growth inhibition [3, 8] | growth inhibition ([3]; at 50.0 µM) | growth inhibition [4, 7] [%] | growth inhibition [4, 8] | growth inhibition ([4]; at 50.0 µM) | growth inhibition [5, 7] [%] | growth inhibition [5, 8] | growth inhibition ([5]; at 50.0 µM) | growth inhibition [6, 7] [%] | growth inhibition [6, 8] | growth inhibition ([6]; at 50.0 µM)
C[n+]1c(/C=C/c2ccc(Cl)cc2)sc2ccccc21 | -4 | 36% | 60.5% | -6 | 51% | 51.9% | -11 | 36% | 73% (active) | 1 | 28% | 75.2% (active) | -12 | 34% | 29.6% | 11 | 50% | 78.8% (active)
Nc1nc(-c2ccc(Cl)cc2)cs1 | -20 | 94% (active) | 98% (active) | 4 | 91% (active) | 97.4% (active) | 8 | 91% (active) | 98.2% (active) | -44 | 92% (active) | 97% (active) | -29 | 90% (active) | 97.8% (active) | -30 | 97% (active) | 97.7% (active)
COc1ccc(N=C2C(=S)N(c3ccc(OC)cc3)/C(=N/S(=O)(=O)c3ccccc3)N2c2ccccc2)cc1 | 10 | 18% | 8.6% | 9 | 23% | -4.1% | -23 | 0% | 5.7% | -11 | 3% | 11.2% | -13 | 11% | 1.65% | 14 | 16% | 14%
O=C(Nc1cc(Cl)ccc1Oc1cc(Cl)c(Cl)cc1S(=O)(=O)O)Nc1cc(Cl)ccc1Oc1cc(Cl)c(Cl)cc1S(=O)(=O)O | -10 | 81% (active) | 85% (active) | -3 | 73% (active) | 87.4% (active) | -13 | 79% (active) | 84.1% (active) | 23 | 56% | 76% (active) | 14 | 78% (active) | 86% (active) | -4 | 91% (active) | 85.3% (active)
Cn1c2c(c3ccccc31)CCN(CCN1CCN(c3ccccc3)CC1)C2=O | 30 | 31% | 71.9% (active) | 21 | 29% | 43% | 28 | 37% | 79% (active) | 26 | 24% | 60.6% | 32 | 43% | 67.5% | 32 | 35% | 59.8%
COc1cc(C2c3cc4c(cc3OC(NNc3ccccc3)C2C)OCO4)cc(OC)c1O (configuration not stated) | -5 | 97% (active) | 98.2% (active) | -15 | 98% (active) | 98.7% (active) | -13 | 99% (active) | 98.4% (active) | -5 | 96% (active) | 98.6% (active) | -7 | 97% (active) | 98.7% (active) | -11 | 97% (active) | 98.3% (active)
CCN(CC)Cc1cc(Nc2c3ccccc3nc3c4ccccc4n(C)c23)ccc1O | 0 | 23% | 74.2% (active) | 2 | -4% | 16.2% | -10 | 9% | 30.2% | 0 | 0% | -1.6% | -6 | 13% | 55.3% | -10 | 0% | 42.9%
Nc1cc(F)c(F)cc1Sc1cc(F)c(F)cc1N | 39 | 95% (active) | 99.2% (active) | 31 | 99% (active) | 99.2% (active) | 52 | 98% (active) | 99.2% (active) | 41 | 98% (active) | 89.9% (active) | 29 | 98% (active) | 99.5% (active) | 54 | 97% (active) | 99.2% (active)
O=c1c(O)c(-c2ccc(Cl)cc2)oc2cc(O)ccc12 | 4 | 52% | 88.7% (active) | 2 | 86% (active) | 77.7% (active) | 1 | 54% | 89.7% (active) | -7 | -2% | -9.3% | 3 | 51% | 59.5% | 7 | 50% | 91.5% (active)
